Source: PubChem BioAssay (EPA / NIEHS)
Inconclusive results are not listed. Active and inactive are the calls of the source. The calls were made as follows, unless noted: active = hit-call score of the fitted dose curve at least 0.9, where 1 is the maximum; inactive = score below 0.9.

Experiments:
[1] = CCTE_Shafer_MEA_dev_burst_duration_mean: CCTE's Neural Network Formation Assay for Mean Burst Duration, Shafer Lab (AID 2284045);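 as to AC50: curve fitted for loss meaning shorter burst duration than DMSO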
Procedure, shortened: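 Mean single-electrode burst duration (first to last spike), averaged over bursting electrodes per well, then integrated as area-under-curve across recordings at days 5, 7, 9 and 12. Rat cortical cultures on MEAs, compound present from plating, refreshed at feeds.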

[2] = CCTE_Shafer_MEA_dev_interburst_interval_mean: CCTE's Neural Network Formation Assay for Mean Interburst Interval, Shafer Lab (AID 2284046);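 also: well-mean interburst interval of bursting electrodes as AUC over four recording days; curve fitted for decrease in interburst interval relative to DMSO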
Procedure, shortened: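 Developing rat cortical networks on 48-well MEAs receive compound from the day of plating. Burst intervals from each active electrode are averaged per well, and AUC over the recording days is fitted in the negative direction against DMSO.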

[3] = CCTE_Shafer_MEA_dev_inter_network_spike_interval_mean: CCTE's Neural Network Formation Assay for Mean Inter-network Spike Interval, Shafer Lab (AID 2284047)
Procedure, shortened: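 Rat cortical cultures, 1.5 x 10^5 cells/well on 48-well MEA plates; continuous exposure days 0–12, medium and compound refreshed DIV 5, 9. Mean time between consecutive network-spike peaks; AUC across DIV 5/7/9/12; DMSO baseline, negative fitting direction.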

[4] = CCTE_Shafer_MEA_dev_network_spike_number: CCTE's Neural Network Formation Assay for Number of Network Spikes, Shafer Lab (AID 2284048);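 also: synchronized bursts across electrodes counted on days 5 7 9 12 and integrated as AUC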;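 as to AC50: fit as a loss of signal meaning fewer network spikes than DMSO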
Procedure, shortened: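 Number of network spikes (coordinated firing across electrodes) recorded on days 5, 7, 9 and 12 and summarised as area under the curve. Rat cortical cultures on MEA, continuous compound exposure with full medium/treatment exchange at DIV 5 and 9.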

[5] = CCTE_Shafer_MEA_dev_network_spike_peak: CCTE's Neural Network Formation Assay for Mean Number of Electrodes in Network Spike, Shafer Lab (AID 2284049);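 as to AC50: fitted for loss of signal meaning fewer electrodes in network spikes than DMSO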
Procedure, shortened: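 Rat cortical primary culture, 1.5 x 10^5 cells/well, 48-well MEA (16 electrodes/well). Dosing day 0 through DIV 12, full media/compound exchange DIV 5, 9. AxIS adaptive spike detection; AUC over days 5/7/9/12; loss-of-signal vs DMSO.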

[6] = CCTE_Shafer_MEA_dev_spike_duration_mean: CCTE's Neural Network Formation Assay for Mean Spike Duration, Shafer Lab (AID 2284051);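 also: mean network spike duration pooled as area under curve over DIV 5 to 12 recordings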;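 as to AC50: potency for a decrease in mean network spike duration versus DMSO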
Procedure, shortened: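 Readout is the average length of network spikes, clustered firing across electrodes, summed over DIV 5, 7, 9 and 12 as area under the curve. Neurons from rat cortex developed networks on MEA plates under continuous 12-day exposure.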

[7] = CCTE_Shafer_MEA_dev_network_spike_duration_std: CCTE's Neural Network Formation Assay for Standard Deviation of Network Spike Duration, Shafer Lab (AID 2284052);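 also: hits are decreases in network spike duration SD versus DMSO vehicle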
Procedure, shortened: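 Read-out is the trapezoidal area-under-the-curve across recordings made on days 5, 7, 9 and 12, fitted in the negative direction against DMSO baseline. Neurons were primary rat cortical cells treated from day 0, with treatment renewed at each feed.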

[8] = CCTE_Shafer_MEA_dev_per_network_spike_spike_number_mean: CCTE's Neural Network Formation Assay for Mean Number of Spikes in a Network Spike, Shafer Lab (AID 2284053);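 as to AC50: fitted as decrease in spikes per network spike relative to DMSO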
Procedure, shortened: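 Continuous twelve-day exposure of developing rat cortical networks grown over 16 microelectrodes per well; spontaneous firing is captured at four time points, and the per-network-spike spike number is integrated over development by trapezoidal AUC.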

[9] = CCTE_Shafer_MEA_dev_per_network_spike_spike_percent: CCTE's Neural Network Formation Assay for Percent of Spikes in a Network Spike, Shafer Lab (AID 2284054)
Procedure, shortened: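 Metric: fraction of spikes falling in a 0.05 s window at network-spike peaks. Recordings were made on days 5, 7, 9 and 12 and collapsed by trapezoidal AUC. Cultures were rat cortical neurons on MEA plates, dosed continuously from plating, re-dosed at media changes.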

[10] = CCTE_Shafer_MEA_dev_mutual_information_norm: CCTE's Neural Network Formation Assay for Mutual Information Normalization, Shafer Lab (AID 2284091);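 as to AC50: mutual information between electrodes summarised as area under curve across four recording days; potency is for a decrease in mutual information relative to DMSO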
Procedure, shortened: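 Shared information across electrodes, tracked on days 5, 7, 9 and 12 of network development and collapsed as trapezoidal area under the curve. Rat cortical cultures were treated continuously from plating, with treatment renewed at feeds on DIV 5 and 9; DMSO baseline, negative-direction fit.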

[11] = CCTE_Shafer_MEA_dev_correlation_coefficient_mean: CCTE's Neural Network Formation Assay for Mean Correlation Coefficient, Shafer Lab (AID 2284093);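 as to AC50: well mean pairwise spike train correlation integrated as AUC over recording days 5 to 12; potency fitted for loss of correlation relative to DMSO vehicle wells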
Procedure, shortened: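 Read-out: well-mean correlation coefficient of spike trains between electrode pairs, collapsed over four recording days as trapezoidal area-under-the-curve. Developing rat cortical neuron networks grown on MEAs received test chemical continuously from plating.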

[12] = CCTE_Shafer_MEA_acute_AB: CCTE's Alamar Blue Assay for Cytotoxicity in the Neural Acute Assay, Shafer Lab (AID 2284069; active = hit-call score of the fitted dose curve at least 0.9, where 1 is the maximum;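 also: active compounds lower the viability signal compared with DMSO wells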)
Procedure, shortened: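 Metabolic activity in chemically exposed rat cortical neurons (MEA cultures, day 13/15 post-plating) measured via CellTiter Blue resazurin reduction, 544/590 nm fluorescence; fitted relative to DMSO, with signal loss indicating reduced viability.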

[13] = CCTE_Shafer_MEA_dev_LDH: CCTE's Lactate Dehydrogenase Assay for Cytotoxicity in the Neural Network Formation Assay, Shafer Lab (AID 2284068; active = hit-call score of the fitted dose curve at least 0.9, where 1 is the maximum;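 also: exposure for twelve days from plating with re-dosing on DIV 5 and 9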)
Procedure, shortened: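 Cytotoxicity companion to network-formation recordings: rat cortical neurons received compound over 12 days of development, re-dosed at DIV 5 and 9 feeds. Viability was inferred from LDH enzyme activity relative to DMSO.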

[14] = CCTE_Shafer_MEA_dev_AB: CCTE's Alamar Blue Assay for Cytotoxicity in the Neural Network Formation Assay, Shafer Lab (AID 2284083; active = hit-call score of the fitted dose curve at least 0.9, where 1 is the maximum;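 also: twelve days of exposure from plating with re-dosing on DIV 5 and 9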)
Procedure, shortened: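 Fluorescent resazurin reduction serves as the viability read-out, with DMSO as negative control and baseline. Cells were primary rat cortical neurons grown on MEA plates and dosed from day 0 to day 12, treatment renewed on DIV 5 and 9.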

[15] = CCTE_Shafer_MEA_acute_LDH: CCTE's Lactate Dehydrogenase Assay for Cytotoxicity in the Neural Acute Assay, Shafer Lab (AID 2284086; active = hit-call score of the fitted dose curve at least 0.9, where 1 is the maximum;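 also: active means LDH release rises above DMSO vehicle level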)
Procedure, shortened: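 LDH released during 40 min compound exposure of primary rat cortical cultures, quantified by absorbance at 490 nm in collected medium. Fitting direction positive versus DMSO vehicle.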

[16] = tested on: DIO2 (gene 1734); experiment: CCTE_GLTED_hDIO2: CCTE's human Deiodinase 2 (DIO2) Inhibition Assay, Great Lakes Toxicology and Ecology Division (GLTED) Lab (AID 2284050; active = hit-call score of the fitted dose curve at least 0.9, where 1 is the maximum)
Procedure, shortened: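 Iodide released by human deiodinase 2 over 3 h with test chemical, measured spectrophotometrically via Sandell-Kolthoff cerium/arsenic reaction. Run n=3; inhibition referenced to DMSO.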

[17] = tested on: DIO3 (gene 1735); experiment: CCTE_GLTED_hDIO3: CCTE's human Deiodinase 3 (DIO3) Inhibition Assay, Great Lakes Toxicology and Ecology Division (GLTED) Lab (AID 2284055; active = hit-call score of the fitted dose curve at least 0.9, where 1 is the maximum;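 also: potency is for inhibition seen as loss of released iodide signal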)
Procedure, shortened: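 Inhibition is read as reduced iodide release, measured spectrophotometrically by the Sandell-Kolthoff cerium/arsenic reaction. Adenovirus-expressed human DIO3 enzyme is exposed to chemical for 3 h, n=3 plates. Iodinated chemicals, nitrite, iron or thiocyanate may interfere.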

[18] = UKN2_HCS_IMR90_neural_migration: University of Konstanz (UKN) Leist Lab Neural Crest Cell Migration Assay in human induced IMR90 Pluripotent Stem Cells (UKN2) (AID 2284204); conditions: actives raise or lower the signal
Procedure, shortened: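 High-content imaging of calcein-AM and Hoechst stained cells quantifies migration into a stopper-defined gap after 24 h compound exposure. Neural crest cells from IMR90 iPSC migrated 24 h in EGF/FGF N2-S medium before dosing; DMSO baseline.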

Measured: AC50

CC(=O)C(F)(F)C(F)(F)F
not listed: [12] | [13] | [14] | [15] | [16] | [17] | [18]
inactive: all other assays above

Oc1ccc(Cc2ccc(O)cc2)cc1
inactive: [12]

Cc1cc(C(F)(C(F)(F)F)C(F)(F)F)ccc1NC(=O)c1cccc(I)c1C(=O)NC(C)(C)CS(C)(=O)=O
active: [2] 6.7 µM | [5] 18 µM | [6] 11.3 µM | [8] 17.4 µM | [9] 20.9 µM | [13] 11.3 µM | [14] 4.32 µM | [11] 19.2 µM
inactive: [1] | [3] | [4] | [7] | [15] | [10]

C=CC(F)(C(F)(F)F)C(F)(F)C(F)(F)F (stereo not drawn)
not listed: [12] | [14] | [15] | [16] | [17] | [18]
inactive: all other assays above

CC(=Cc1ccccc1)[N+](=O)[O-]
active: [16] 41.8 µM | [17] 64.6 µM

C=CCOC(F)(C(F)(F)F)C(F)(F)F
active: [5] 0.0255 µM
not listed: [12] | [13] | [14] | [15] | [16] | [17] | [18]
inactive: all other assays above

CCCCOC(=O)COC(=O)c1ccccc1C(=O)OCCCC
inactive: [12] | [15]

Cc1ccccc1OP(=O)(Oc1ccccc1C)Oc1ccccc1C
inactive: [1] | [3] | [4] | [7] | [15]
active: [2] 15 µM | [5] 18.7 µM | [6] 21.4 µM | [8] 20.3 µM | [9] 19.4 µM | [13] 20.2 µM | [14] 21.1 µM | [10] 11.5 µM | [11] 15 µM | [18] 4.73 µM

CC(C)[C@@H](Nc1ccc(C(F)(F)F)cc1Cl)C(=O)OC(C#N)c1cccc(Oc2ccccc2)c1 (stereo partly drawn)
active: [5] 20.9 µM | [6] 25.8 µM | [9] 14.5 µM | [13] 23.5 µM | [14] 14.5 µM | [10] 9.36 µM | [11] 14.5 µM
not listed: [16] | [17] | [18]
inactive: all other assays above

CCOCn1c(-c2ccc(Cl)cc2)c(C#N)c(Br)c1C(F)(F)F
inactive: [3]
active: [1] 2.71 µM | [2] 6.29 µM | [4] 7.36 µM | [5] 8.42 µM | [6] 6.23 µM | [7] 1.64 µM | [8] 6.48 µM | [9] 10.8 µM | [13] 12.1 µM | [14] 20.4 µM | [10] 1.72 µM | [11] 5.53 µM | [18] 9.47 µM

N#CCC#N
active: [16] 48.8 µM | [17] 58 µM

CC(C)(C)c1ccccc1O
inactive: [12] | [15]

CC(F)(F)CC(F)(F)F
not listed: [12] | [13] | [15] | [16] | [17] | [18]
inactive: all other assays above
